# Assay outcomes (PubChem)
# A selection: hits, their analogues and other compounds. The true share with any hit is near 14%.
# LASV entry inh = inhibitors of Lassa virus binding or cell entry; Potency, µM (top dose mostly 37.9 µM), without a hit: at the highest dose activity change, negative = inhibition, hits mostly inhibitors; AID 540256; hit rate 1.2% among 300,000; Lassa virus pseudotype entry inhibition, cell reporter; calls by dose curve; tested in HEK293 cells; also: potency is read from the fitted curve at half-maximal effect; nearly all actives have a fitted effect of over 50% in size
# Pf growth 96h = P. falciparum growth inhibition at 96 hour, primary screen for plastid delayed-death inhibitors. P. falciparum luciferase reporter growth, 96 h. Potency, µM (top dose mostly 28.7 µM), inactives show at the top dose activity change, negative = inhibition, usual class: inhibitors. hit rate 6.9% among 320,000. AID 504834; also: potency is read from the fitted curve at half-maximal effect
#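 Two-generation exposure (96 h) targets delayed-death phenotype. Reporter parasites carrying integrated firefly luciferase, in red cells at 2% hematocrit and 0.05% parasitemia final, kept at 37 C, 5% CO2; luminescence loss indicates inhibition.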
# HCV inhibitor = blocks hepatitis C virus; Huh7.5.1 HCVcc-Cre infection, luciferase reporter, 44 h; Potency, µM (series often up to 41.8 µM), inactives show at the highest dose activity change, negative = inhibition, most hits filed as inhibitors; hit rate 3.4% among 340,000; AID 651820; also: potency is read from the fitted curve at half-maximal effect
#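 1,000 cells/well; 4 h culture; + compound; + HCVcc-Cre (~0.5 moi); 44 h; luciferase substrate, RT 15 min; read 15 sec.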
# HCMV antiviral = blocks human cytomegalovirus replication | activity change, negative = inhibition, % at 57.5 µM | hit rate 4.5% among 410,000 | AID 1259415 | HFF cells, HCMV-luciferase reporter, 72 h; stronger effect = lower value; in the data active = activity change below about -60%; inconclusive = no clear call, values can overlap the other calls; inactive = above about -39%
#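 HFF cells seeded 16 h at 37C, treated with compounds, infected with luciferase-reporter HCMV at MOI 1 PFU/cell; luciferase read at 72 h post infection, normalized to buffer-only and Salinomycin controls.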
# Pf growth 48h = inhibits P. falciparum growth in the first generation, 48 h | hit rate 5.9% among 310,000 | P. falciparum luciferase growth in erythrocytes, 48 h | AID 504832 | Potency, µM (doses to about 28.7 µM), inactives show at the highest dose activity change, negative = inhibition, hits mostly inhibitors; also: potency is read from the fitted curve at half-maximal effect
#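 Read-out is firefly luciferase luminescence from an integrated reporter in P. falciparum, so falling signal marks reduced parasite growth. Infected erythrocytes were at 2% hematocrit and 0.1% parasitemia (final) in Albumax-supplemented RPMI 1640.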
# Marburg entry inh = Marburg virus entry inhibition; Potency, µM (series often up to 37.8 µM), inactives show at the highest dose activity change, negative = inhibition, usual class: inhibitors; AID 540276; hit rate 1.8% among 300,000; Marburg virus pseudotyped entry inhibition, cell reporter; calls by dose curve; tested in HEK293 cells; also: potency is read from the fitted curve at half-maximal effect
# Starred values were filed as active, the others as inactive; ? = inconclusive; · = no result given; ! = not confirmed by another sample; [ ] = remark or other dose. Unless noted, calls follow the shape of the dose curve; as a rule, active = well fitted inhibition curve with a large enough effect; inconclusive = small, poorly fitted or top-dose-only effect, or another doubt; inactive = no such curve, though single readings can be large or run the other way. % is scaled to controls: 0 for no effect and ±100 for the full control effect.
SMILES,LASV entry inh,Pf growth 96h,HCV inhibitor,HCMV antiviral,Pf growth 48h,Marburg entry inh
Cc1cc(C)c2nc(N3CCC(C(=O)N4CCN(c5ncccn5)CC4)CC3)sc2c1,-1%,4%,-29%,-33,·,-3%
COc1ccc(NC(=O)c2n[nH]c(=O)c3ccccc23)cc1S(=O)(=O)N1CCCCC1,?,?,11µM*,-17,?,?
COC(=O)c1sccc1S(=O)(=O)N(CC(=O)Nc1cc(C)ccc1C)c1ccc(C)c(C)c1,?,·,·,-1,·,·
Cc1ccc(-c2nnn(CC(=O)N(CC(=O)NCCC(C)C)c3ccc(F)cc3)n2)cc1,8%[46.1 µM],·,·,-8,·,11%[46.1 µM]
O=S(=O)(c1ccc2c(c1)OCCO2)N1CCC(n2nnc3cc(C(F)(F)F)ccc32)CC1,-21%,21%,?,-39,13µM*,?
CCN(Cc1ccccc1)S(=O)(=O)c1ccc(C(=O)N(CCCN(C)C)c2nc3ccc(F)cc3s2)cc1,?,2%,?,-80*,-3%,?
CCOc1cc(CNc2ccc(Br)cc2)cc(Br)c1OCC(=O)NC(C)(C)C,-10%,·,?,?,?,-20%
COc1ccc(C(=O)NNC(=O)CSc2nnc(COc3ccc4ccccc4c3)n2C)cc1,?,2.3µM*,-3%,-5,4%,4%
CCOC(=O)c1nc(Nc2ccccc2)c2ccccc2n1,1%,-35%,?,-16,·,4%
COc1ccc(OC)c(CN2CCN(C(=O)c3ccco3)CC2)c1,-1%,?,5%,-20,15%,7%
c1ccc(-c2nc(-n3nc4ccccc4n3)nc3ccccc23)cc1,?,23%,14µM*,-19,13%,?
Cc1cc(C(=O)CSc2nnc(N)s2)c(C)n1Cc1cccs1,0.35µM*,-96%,?,-34,-35%,1.6µM*
NS(=O)(=O)c1ccc(N=Nc2c(O)ccc3ccccc23)cc1,0%,34%[5.75 µM],-20%,-24,-11%,-6%
CCOc1ccc(S(=O)(=O)N2CCC(C(=O)NC3CCCCC3)CC2)cc1,-10%,?,9%,17,-7%,?
CN1CCN(S(=O)(=O)c2ccc(NC(=O)c3cccs3)cc2)CC1,-3%,21%,-6%,3,-26%,0%
O=c1n(-c2ccccc2)c(=O)n2n1CC[C@@H]1/C(=N/OC[C@@H](O)COCc3ccco3)[C@H]3O[C@H]3[C@@H](O)[C@@H]12,·,·,·,·,·,-23%[14.2 µM]
COc1ccccc1CCC(=O)NNC(=O)c1cccs1,-16%,·,20%,158,·,-21%
CCOc1ccc(Nc2nc3cc(S(=O)(=O)N(CC)CC)ccc3o2)cc1,?,·,10µM*,·,10µM*,?
COc1ccc(C2(C(=O)c3ccccc3)C(=O)c3ccccc3C2=O)cc1,·,24%,3.5µM*,·,?,·
COc1ccc(-n2c(CNc3ccc(C)cc3)nnc2SCc2ccccc2)cc1,11µM*,67%,-6%,33,?,?
Cn1c(NN=O)nc2ccccc21,?,?,?,-100*,12µM*,?
Cc1ccc(-c2ccc(=O)n(Cc3ccc(F)cc3)n2)cc1,-2%[46.1 µM],-4%,-13%,-63*!,-8%,0%[46.1 µM]
Cc1cc(C)c(C#N)c(SCc2nnc(-c3ccccc3)o2)n1,1.2µM*,?,?,-93*,-14%,1.2µM*
CCN(CC(=O)NCc1ccc(Cl)cc1)C(=O)COc1cccc(Cl)c1,-5%,?,?,-20,-6%,?
NC(=S)NCc1cccnc1,·,28%,15%,5,17%,·
SMILES,LASV entry inh,Pf growth 96h,HCV inhibitor,HCMV antiviral,Pf growth 48h,Marburg entry inh
O=C(NC1CCN(Cc2ccccc2)C1)c1cc(COc2ccc(F)cc2F)on1 (stereo not drawn),·,?,-17%,-102*,?,·
CCC(C)NC(=O)C(=O)NCC1CCCN1CC (stereo not drawn),·,0%,-2%,-29,15%,·
O=C1CCSc2ccc(Cl)cc2N1Cc1ccc(Cl)cc1,-20%,15µM*,8%,-15,?,?
CCOc1ccccc1CNCc1c(C(=O)O)c(C)n(Cc2ccc(Cl)cc2)c1C,?,·,·,10,·,-1%[46.1 µM]
CC(=O)NC(Cc1cccc(C)c1)C(=O)NC1CCN(C(=O)c2ccc([N+](=O)[O-])cc2)CC1 (stereo not drawn),-6%,?,19%,-74*,26%,-1%
O=C(O)CCC(=O)N1CCN(c2nc(-c3ccccc3)c3ccccc3n2)CC1,·,11%,4%,-34,-9%,·
COc1cccc(C2CC(=O)Nc3c2c(=O)[nH]c2nc4ccccc4n32)c1 (stereo not drawn),-3%[46.1 µM],·,·,28,·,-1%[46.1 µM]
CC(Sc1nnc(-c2ccco2)n1C)C(=O)Nc1nccs1 (stereo not drawn),6%,5.2µM*,20%,-3,?,6%[46.1 µM]
CC(C)C[C@H]1CN([C@@H](CC(C)C)CN2CCC[C@@H]2CN2C(=S)NC[C@@H]2Cc2ccc(O)cc2)C(=S)N1CCc1ccccc1,·,·,·,-7,·,·
CCc1ccccc1Nc1cc(C(=O)NCCCN(C)C2CCCCC2)c2ccccc2n1,?,·,·,-32,·,?
CC1CCC(C(C)C)C(OC(=O)Cn2c(-c3ccc(Br)cc3)[n+](C)c3ccccc32)C1 (stereo not drawn),?,?,?,-99*,1.7µM*,?
Cc1ccc(CSCCNC(=O)c2ccc(C)cc2)cc1,?,0%,-4%,-8,13µM*,?
CCOc1ccc2nc(NC3=NCN(Cc4ccco4)CN3)nc(C)c2c1,·,15µM*,·,·,?,·
C=Cc1ccc(Cn2c(C(=O)O)c(CNCc3cccs3)c3ccc(C)cc32)cc1,?,·,·,-6,·,·
COc1ccc(-c2nnc(NC(=O)c3ccc(S(=O)(=O)N4COCC4(C)C)cc3)o2)cc1,?,-5%,?,-62*,12µM*,?
CCc1cc2c(=O)c(-c3ccc4c(c3)OCCO4)coc2cc1OS(C)(=O)=O,?,27%,11µM*,?,68%,5.6µM*
Cc1cccc(N2CC(C(=O)Nc3nnc(SCc4ccccn4)s3)CC2=O)c1 (stereo not drawn),·,?,12%,2,-16%,·
COc1cc(OC)cc(-n2c(=O)c3ccccc3n(CC(=O)NCCc3ccc(OC)c(OC)c3)c2=O)c1,-4%[46.1 µM],·,·,0,·,-29%[46.1 µM]
CCCOc1ccc(CNC(=O)Cn2c(=O)oc3ccccc32)cc1,·,?,?,6,0%,-3%[46.1 µM]
CCO[C@@H]1OC(C(=O)NCc2ccccc2)=C[C@H](c2cn(C(C)=O)c3ccccc23)[C@H]1CCCO,·,4.1µM*,-20%,27,5.2µM*,·
O=C(CSc1nnc2ccc(-c3cccnc3)nn12)Nc1ccc(F)cc1,1%,?,2%[8.37 µM],-19,0%,-6%
CCCCn1c(C2CCCCC2)nc2cc3[nH]c(=O)c(C(C)C)nc3cc21,·,9.3µM*,?,12,-8%,·
O=C1C(Cl)=C(Nc2ccc3cn[nH]c3c2)C(=O)c2ccccc21,3.5µM*,8.3µM*,4µM*,-100*,12µM*,?
CCCCCCSc1cc(-c2nc3cc(C)ccn3c2NC2CCCCC2)ccc1OC,·,8.3µM*,-19%,47,7.4µM*,·
O=C(O)c1[nH]c2ccccc2c1C(c1ccccc1)c1c(C(=O)O)[nH]c2ccccc12,·,?,-1%,70,27%,·
CCOc1nc(NC(=O)NS(=O)(=O)Oc2ccccc2)nc(-c2ccccc2)n1,?,·,·,27,·,10%[46.1 µM]
